# Laboratory results as given in publication PMC6212833.
# Hit rate of the full screen: of about 2,000 compounds, about 15 (0.8%) showed an effect of 50% or more. Many of the other results were omitted from the sample, so strong results are more common in it than they were.
# Test system: Balamuthia mandrillaris (ATCC PRA-291) trophozoites, axenic culture
# Experiment: primary screen, percent inhibition; higher = more effect of the substance;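 further: 0% = vehicle wells and 100% = lysate wells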
# Conditions: 20 µM
# Procedure: Screening of a clinically approved library of compounds, compiled by the Small Molecule Discovery Center (SMDC) at the UCSF, was completed at 20 µM in 0.2% DMSO. All 2,177 drugs in the library were stored as 10 mM stocks dissolved in 100% DMSO (Sigma-Aldrich) at −20°C. B. mandrillaris amoebae were resuspended in axenic medium and distributed into opaque 384-well plates (Corning) at a density of 3,000 amoebae per well using a BioMek NX liquid handler. Negative-control wells were treated with vehicle only (0.2% DMSO in axenic medium), and positive-control wells simulating total destruction of amoebae were seeded with amoeba lysate generated by 3 consecutive freeze-thaw cycles. Following 72 h of incubation, 30 µl of CellTiter Glo reagent (CTG; Promega) was added to each well. The luminescence was measured with a Promega GloMax-Multi+ plate reader at 2, 4, and 8 h after CTG addition. […] The B-score, representing a plate-based statistical approach for correcting row, column, and edge effects, was also calculated for each compound in the library (75).
row,Compound,% Inhibition [%]
1,CC[C@@]1(O)C(=O)OCc2c1cc1n(c2=O)Cc2cc3c([N+](=O)[O-])cccc3nc2-1,-33
2,Cc1cccc(C)c1NC1=NCCCS1,8.96
3,O=C(O)c1ccc[n+]([O-])c1,20.7
4,CCN(CC)C(C)CN1c2ccccc2Sc2ccccc21 (centres unmarked),8.27
5,CCNC(=O)CCC/C=C\C[C@@H]1[C@@H](/C=C/[C@@H](O)CCc2ccccc2)[C@H](O)C[C@@H]1O,22.9
6,CCC1C(C)=NN=C(c2ccc(OC)c(OC)c2)c2cc(OC)c(OC)cc21 (centres unmarked),11.9
7,CCN(CC)CCOC(=O)C(Cc1cccc2ccccc12)CC1CCCO1 (centres unmarked),24.5
8,COc1ccc2c3c1O[C@H]1[C@@H](O)C=C[C@H]4[C@@H](C2)N(C)CC[C@@]341,10.8
9,Cc1c(C(N)=O)cc([N+](=O)[O-])cc1[N+](=O)[O-],20.6
10,OC[C@H]1O[C@H](O[C@H]2[C@H](O)[C@@H](O)[C@H](O)O[C@@H]2CO)[C@H](O)[C@@H](O)[C@@H]1O,17.5
11,CCCCC(=O)N(Cc1ccc(-c2ccccc2-c2nn[nH]n2)cc1)[C@H](C(=O)O)C(C)C,21.1
12,CCCCCN(C)CCC(O)(P(=O)(O)O)P(=O)(O)O [756736-L2],25.4
13,CC(=O)[C@@]1(O)CC[C@H]2[C@@H]3C[C@H](C)C4=CC(=O)C=C[C@]4(C)[C@@]3(F)[C@@H](O)C[C@@]21C,10.1
14,COc1cc(N)c(Cl)cc1C(=O)N[C@@H]1CCN(CCCOc2ccc(F)cc2)C[C@@H]1OC,1.93
15,O=c1c2ccccc2[se]n1-c1ccccc1,19.3
16,Cc1nccn1CC1CCc2c(c3ccccc3n2C)C1=O (centres unmarked),16.2
17,COc1ccc2cc3[n+](cc2c1OC)CCc1cc2c(cc1-3)OCO2,29.8
18,CC(C)OC(=O)CCC/C=C\C[C@@H]1[C@@H](CC[C@@H](O)CCc2ccccc2)[C@H](O)C[C@@H]1O,12.8
19,Clc1ccc(C(Cn2ccnc2)OCc2ccsc2Cl)c(Cl)c1 (stereo not drawn) [735884-L3],5.23
20,C#C[C@]1(OC(C)=O)CCC2C3CCC4=C/C(=N/O)CCC4C3CC[C@@]21CC (some centres unmarked),19.6
21,CN(C)CCOC(c1ccc(Cl)cc1)c1ccccn1 (centres unmarked),7.85
22,CC(=O)Nc1ccc(C(=O)O)cc1,-20
23,CN(C)C(=O)Oc1cc(OC(=O)N(C)C)cc(C(O)CNC(C)(C)C)c1 (centres unmarked) [255708-L4],12
24,O=S(=O)(O)CCS,8.32
25,CCN(CC)CCNc1ccc(CO)c2sc3ccccc3c(=O)c12,0.0147
26,O=c1[nH]c(=O)n([C@H]2C[C@H](O)[C@@H](CO)O2)cc1F,4.91

row,Compound,% Inhibition [%]
1,CC(C)/N=C(N)/N=C(\N)Nc1ccc(Cl)cc1 [131550-L2],9.42
2,COc1cc2ncnc(Nc3ccc(F)c(Cl)c3)c2cc1OCCCN1CCOCC1 [756745-L3],-9.92
3,NC(=O)[C@@H]1CCCN1C(=O)[C@H](Cc1cnc[nH]1)NC(=O)[C@@H]1CCC(=O)N1,9.33
4,COc1ccc2cc([C@H](C)C(=O)O)ccc2c1 [130714-L6],22.7
5,CCC(=O)O[C@H]1[C@H](O[C@@H]2[C@@H](C)[C@H](O[C@H]3C[C@@](C)(OC)[C@@H](O)[C@H](C)O3)[C@@H](C)C(=O)O[C@H](CC)[C@@](C)(O)[C@H](O)[C@@H](C)C(=O)[C@H](C)C[C@@]2(C)O)O[C@H](C)C[C@@H]1N(C)C,4.56
6,CCCCc1oc2ccccc2c1C(=O)c1cc(I)c(OCCN(CC)CC)c(I)c1,14.9
7,CC1(C)S[C@@H]2[C@H](NC(=O)[C@H](NC(=O)N3CCN(S(C)(=O)=O)C3=O)c3ccccc3)C(=O)N2[C@H]1C(=O)O,18.9
8,CCC(COC(=O)c1cc(OC)c(OC)c(OC)c1)(c1ccccc1)N(C)C (centres unmarked),17.5
9,O=C(O)c1ccccc1-c1c2cc(I)c(=O)c(I)c-2oc2c(I)c(O)c(I)cc12,66.4
10,CN1C(C(=O)Nc2ccccn2)=C(O)c2ccccc2S1(=O)=O,6.97
11,CC(=O)Oc1cc(C(C)C)c(OCCN(C)C)cc1C,24.8
12,CC(C)/N=C(N)/N=C(\N)Nc1ccc(Cl)cc1 [131550-L3],10.7
13,CC1OC1P(=O)(O)O (centres unmarked) [131204-L2],12.9
14,O=C(O)c1cccnc1Nc1cccc(C(F)(F)F)c1,25.3
15,Cc1ncc([N+](=O)[O-])n1CC(C)O (centres unmarked),35.8
16,O=C(O)CCC(=O)OC[C@@H](NC(=O)C(Cl)Cl)[C@H](O)c1ccc([N+](=O)[O-])cc1,-36.5
17,COc1cc(N)c(Cl)cc1C(=O)N[C@H]1CCN(CCCOc2ccc(F)cc2)C[C@H]1OC,9.62
18,CO/N=C(\C(=O)N[C@@H]1C(=O)N2C(C(=O)O)=C(COC(N)=O)CS[C@H]12)c1ccco1,11.5
19,CCCCC1=NC2(CCCC2)C(=O)N1Cc1ccc(-c2ccccc2-c2nn[nH]n2)cc1,14.7
20,CCN(C)C(=O)Oc1cccc([C@H](C)N(C)C)c1 [756883-L2],25.9
21,CC(=O)/N=c1\sc(S(N)(=O)=O)nn1C,11.1
22,CN(C)c1ccc(C(=C2C=CC(=[N+](C)C)C=C2)c2ccc(N(C)C)cc2)cc1,61.7
23,CN(C)CCC=C1c2ccccc2C=Cc2ccccc21,23.3
24,O=C(O)COC(=O)Cc1ccccc1Nc1c(Cl)cccc1Cl,-10.4
25,C[C@@H](O)[C@H]1C(=O)N2C(C(=O)O)=C(S[C@@H]3CN[C@H](C(=O)Nc4cccc(C(=O)O)c4)C3)[C@H](C)[C@H]12,10.5
26,CC(=O)Nc1c(I)c(C(=O)N[C@H]2C(O)O[C@H](CO)[C@@H](O)[C@@H]2O)c(I)c(N(C)C(C)=O)c1I (some centres unmarked),8.04

row,Compound,% Inhibition [%]
1,NC[C@H]1O[C@H](O[C@H]2[C@H](O)[C@@H](O[C@H]3O[C@H](CO)[C@@H](O)[C@H](N)[C@H]3O)[C@H](N)C[C@@H]2N)[C@H](O)[C@@H](O)[C@@H]1O,16
2,COc1ccccc1N1CCN(CCCNc2cc(=O)n(C)c(=O)n2C)CC1,37.2
3,CN1CCc2c(c3ccccc3n2Cc2ccccc2)C1,34.1
4,C/C(=C\C(=O)OCCCCCCCCC(=O)O)C[C@@H]1OC[C@H](C[C@@H]2O[C@H]2[C@@H](C)[C@H](C)O)[C@@H](O)[C@H]1O,26.3
5,Cc1nnc(SCC2=C(C(=O)O)N3C(=O)[C@@H](NC(=O)Cn4cnnn4)[C@H]3SC2)s1,10.9
6,C[N+]1(C)[C@@H]2C[C@@H](OC(=O)C(O)(c3cccs3)c3cccs3)C[C@H]1[C@@H]1O[C@@H]12,11.2
7,CCCc1nc(C(C)(C)O)c(C(=O)O)n1Cc1ccc(-c2ccccc2-c2nn[nH]n2)cc1,21.5
8,CC(=O)N[C@@H](CS)C(=O)O [129971-L5],0.0866
9,N=C(NCCCCCCNC(=N)NC(=N)Nc1ccc(Cl)cc1)NC(=N)Nc1ccc(Cl)cc1,63.6
10,COc1ccc(-n2nc(CCC(=O)N(C)O)cc2-c2ccc(Cl)cc2)cc1,16
11,CC(CCc1ccc(O)cc1)NCC(O)c1ccc(O)cc1 (centres unmarked),-1.52
12,Nc1c(Br)cc(Br)cc1CNC1CCC(O)CC1 (centres unmarked),20.4
13,C=Cc1c(C)c2[n]3c1C=C1C(C)=C(CC)C4=[N+]1[Cu]31[n]3c(c(C)c(C(=O)O)c3=C(CC(=O)O)C3=[N+]1C(=C2)C(C)C3CCC(=O)O)=C4 (centres unmarked),-2.1
14,CN/C(=C\[N+](=O)[O-])NCCSCc1csc(CN(C)C)n1,23.7
15,O=C(Nc1cccc2c(=O)cc(-c3nn[nH]n3)oc12)c1ccc(OCCCCc2ccccc2)cc1,-2.25
16,CC(=O)S[C@@H]1CC2=CC(=O)CC[C@]2(C)[C@H]2CC[C@@]3(C)[C@@H](CC[C@@]34CCC(=O)O4)C12 (some centres unmarked),28
17,CC[C@H]1OC(=O)[C@H](C)[C@@H](O[C@H]2C[C@@](C)(OC)[C@@H](O)[C@H](C)O2)[C@H](C)[C@@H](O[C@@H]2O[C@H](C)C[C@H](N(C)C)[C@H]2O)[C@](C)(OC)C[C@@H](C)C(=O)[C@H](C)[C@@H](O)[C@]1(C)O,8.87
18,CC(=O)OCC(=O)[C@@]1(O)CCC2C3CCC4=CC(=O)C=C[C@]4(C)[C@@]3(F)[C@@H](O)C[C@@]21C (some centres unmarked),15.9
19,Cc1cc2c(cc1S(N)(=O)=O)S(=O)(=O)CCC2,25.8
20,Cc1cnc(C(=O)O)c[n+]1[O-],0.14
21,O=C(O)CCCCC1CCSS1 (centres unmarked),21.9
22,OC[C@H]1O[C@@](CO)(OC[C@@]2(O)O[C@H](CO)[C@@H](O)[C@@H]2O)[C@@H](O)[C@@H]1O,26.1
23,C[N+](C)(C)CCCCCCCCCC[N+](C)(C)C,25.7
24,CC(=O)OCC(=O)[C@@]1(O)CCC2C3CCC4=CC(=O)CC[C@]4(C)[C@@]3(F)[C@@H](O)C[C@@]21C (some centres unmarked),12.2
25,NC(=O)N1c2ccccc2C=Cc2ccccc21,6.46
